# From PubChem BioAssay
# Calls of active or inactive are those of the source.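 How the source made its calls: active means viability loss from added drug above about 55%, and viability with drug at most 40%, in both replicates (limit read from the data, passing the limit was not always enough); inconclusive means both conditions met in only one replicate; inactive means neither replicate meets both conditions.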
# Assay: MRP1 drug-resistance reversers in H69AR cells – cell-based, doxorubicin co-treatment, pilot screen (AID 601)
# Settings: H69AR cells + 2 uM doxorubicin, CellTiter-Glo, 72 h; at 10 µM; active compounds read high
row,Structure (SMILES),differential viability (reversal)
1,CC(C)(C)C(O)C(Oc1ccc(Cl)cc1)n1cncn1 (stereo not drawn),5.54% (inactive)
2,COc1cc(/C=N/n2cnnc2)ccc1OC(=O)N(C)C,9.57% (inactive)
3,Nc1ccnn1C1CCNCC1,5.6% (inactive)
4,COC(=O)c1c(C)n(Cc2ccc3c(c2)OCO3)c2ccc(O)cc12,5.33% (inactive)
5,O=C(c1ccc(CS(=O)(=O)c2ccccc2)o1)N1CCC2(CC1)OCCO2,-6.95% (inactive)
6,COc1cc(C2NCc3ccccc3-n3cccc32)ccc1O (stereo not drawn),9.64% (inactive)
7,COc1ccc(CN2CCN(C(=O)Cc3ccccc3)CC2)c(OC)c1,9.87% (inactive)
8,CC(C)OC(=O)c1c(N)n(CC2CCCO2)c2nc3ccccc3nc12 (stereo not drawn),4.96% (inactive)
9,O=C(c1sc2ccccc2c1Cl)N1CCC2(CC1)OCCO2,6.83% (inactive)
10,CSc1ccc(C(=O)C(C)(C)N2CCOCC2)cc1,18.2% (inactive)
11,CCCCCCC(N)CC(=O)O (stereo not drawn),5.24% (inactive)
12,CC(C)(C)OC(=O)c1c(N)n(Cc2ccco2)c2nc3ccccc3nc12,-9.48% (inactive)
13,c1cncc(CNC2=NCCCCC2)c1,6.13% (inactive)
14,COc1ccccc1-n1c(O)c(C=NCc2ccc3c(c2)OCO3)c(=O)[nH]c1=O,3.46% (inactive)
15,O=C(CCCOc1ccc(Cl)cc1Cl)N1CCC2(CC1)OCCO2,11.1% (inactive)
16,Cc1oc2ccc(OC(=O)N(C)C)cc2c1C(=O)OC(C)C,11.3% (inactive)
17,Oc1ccc(C2NCc3ccccc3-n3cccc32)cc1Cl (stereo not drawn),1.1% (inactive)
18,O=c1[nH]c(=O)n(-c2ccc(F)cc2)c(O)c1C=Nc1ccccc1N1CCCC1,-6.94% (inactive)
